Only some compounds are listed: those with a hit (about 3% of all), similar ones and a draw of the others.
Tau ThT inhib – tau fibrillization inhibition (ThT binding) | 270,000 tested, 2.1% active | P10636 | recombinant tau K18 P301L, heparin-induced fibrillization, ThT fluorescence | Potency, µM (highest dose often 57.4 µM), for inactives: at the highest dose activity, negative = inhibition, usual class: inhibitors; note: potency is the fitted concentration of half-maximal effect; nearly all actives have a fitted effect of over 55% in size
Target sequence (P10636 561-689 P618L limits assumed): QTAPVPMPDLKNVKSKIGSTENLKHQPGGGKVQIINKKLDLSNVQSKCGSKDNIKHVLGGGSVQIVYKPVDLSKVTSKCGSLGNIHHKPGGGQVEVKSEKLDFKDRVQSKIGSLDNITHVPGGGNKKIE
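Heparin-induced (20 uM) aggregation of recombinant human K18 P301L tau, 15 uM unlabeled with 0.24 uM labeled, pH 7 acetate buffer, 6 hr at 37 C with compound. Fibrils quantified by 30 uM ThT fluorescence after 1 hr ambient incubation.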
Tau FP inhib – tau fibrillization inhibition (FP); Potency, µM (top dose mostly 57.7 µM), without a hit: at the top dose activity, negative = inhibition, usual class: inhibitors; 280,000 tested, 0.39% active; P10636; K18 P301L tau heparin fibrillization, Alexa594 FP, 6 h; note: potency is the fitted concentration of half-maximal effect; nearly all actives have a fitted effect of over 55% in size
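Heparin (20 uM) drove fibril formation of recombinant tau K18 P301L, 15 uM unlabeled with 0.24 uM Alexa 594 label, for 6 hr at 37 C in 100 mM sodium acetate pH 7. Fluorescence polarization (555/632 nm) read 1 hr after 30 uM ThT.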
KDM4E inh – inhibitors of human JMJD2E histone demethylase; B2RXH2; JMJD2E catalytic domain, FDH-coupled NADH fluorescence (FDH is formaldehyde dehydrogenase); Potency, µM (series often up to 57.1 µM), inactives show at the highest dose activity change, negative = inhibition, most hits filed as inhibitors; 230,000 tested, 1.6% active; active = well fitted inhibition curve with a large enough effect, not every such curve was filed as active; inconclusive = small, poorly fitted or top-dose-only effect, or another doubt; inactive = no such curve, though single readings can be large or run the other way;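 note: potency is the fitted concentration of half-maximal effect; 0% = wells with enzyme and -100% = buffer wells without enzyme; nearly all actives have a fitted effect of over 50% in size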
Target sequence (B2RXH2 1-337 limits assumed): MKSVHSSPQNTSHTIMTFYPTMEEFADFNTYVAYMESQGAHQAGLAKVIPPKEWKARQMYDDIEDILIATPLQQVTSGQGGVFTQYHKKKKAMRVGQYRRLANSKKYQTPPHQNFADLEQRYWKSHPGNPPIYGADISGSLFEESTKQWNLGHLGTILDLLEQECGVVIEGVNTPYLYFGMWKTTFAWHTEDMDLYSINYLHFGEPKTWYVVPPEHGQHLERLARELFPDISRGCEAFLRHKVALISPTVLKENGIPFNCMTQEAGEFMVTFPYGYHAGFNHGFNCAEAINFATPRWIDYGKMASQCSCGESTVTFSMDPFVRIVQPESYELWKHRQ
FBPA coupling cs – counter-screen for Giardia aldolase inhibitors: coupling enzyme system | activity change, negative = inhibition, % at 58.2 µM, hits read low | coupling enzyme system counterscreen, AmpLite Red fluorescence | 290,000 tested, 0.67% active; in the data active = activity change below about -30%
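Compounds tested against the coupling enzymes alone at 57.5 uM final; readout was AmpLite Red fluorescence (525/598 nm) after 20 min at RT.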
Tau fluor cs – counter-screen for tau fibril formation inhibitors. AID 1463. 280,000 tested, 0.93% active. Potency, µM (series often up to 57.7 µM), inactives show at the top dose activity change, negative = decrease. tau K18 P301L Alexa594 fluorescence, heparin fibrillization; note: potency is the fitted concentration of half-maximal effect; nearly all actives have a fitted effect of over 55% in size
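Human tau K18 P301L (15 uM unlabeled, 0.24 uM Alexa 594-labeled) in 100 mM sodium acetate pH 7 with 20 uM heparin, 6 hr at 37 C. ThT 30 uM added, 1 hr ambient; Alexa 594 FP and total fluorescence read at 555/632 nm.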
An asterisk follows results filed as active; ? = inconclusive; . = no result given; ! = repeats disagree; [ ] = another dose, or the depositor's remark. Unless noted, calls come from the whole dose curve; as a rule, active = well fitted curve in the direction sought with a large enough effect; inconclusive = small, poorly fitted or top-dose-only effect, or another doubt; inactive = no such curve, though single readings can be large; an effect the other way counts as inactive or inconclusive. Unless noted, % is set by controls: 0 for no effect and ±100 for the full control effect.

SMILES	Tau ThT inhib	Tau FP inhib	KDM4E inh	FBPA coupling cs	Tau fluor cs
Cc1cccn2c(=O)c(C(=O)NCc3ccccc3Cl)c(O)nc12	9.6%	-5.4%	.	.	-3.7%
CC(C)c1ccc(/C=C(\c2nc3ccccc3[nH]2)S(=O)(=O)c2ccccc2)cc1	2.8%	1.0%	-4.0%	0.3	0.4%
Cc1ccc(-n2[nH]c(C)c(C=Nc3ccc(S(=O)(=O)Nc4nccs4)cc3)c2=O)cc1	?	5.2%	-2.9%	-0.6	-19.8%
Cc1cc(/C=C2\SC(=Nc3ccc(F)cc3)NC2=O)c(C)n1-c1ccc(S(N)(=O)=O)cc1	14.1µM*	9.6%	-7.7%	-6.8	?
Cc1ccc(N2CCN(C(=O)c3c4c(nc5ccccc35)C(=O)N(C3CCCCC3)C4)CC2)c(C)c1	?	-2.9%	.	.	-9.9%
CCCCCCC(=O)N(O)C1CC(=O)N(c2ccc(Br)cc2)C1=O (configuration not stated)	?	10.3%	-13.4%	-2.3	2.2%
COc1cc(C2C(C(=O)N3CCOCC3)=C(C)NC3=C2C(=O)CCC3)ccc1OC(C)=O (configuration not stated)	-1.3%	0.2%	?	-32.5*	5.1%
Cc1cc(NS(=O)(=O)c2ccc3nc(-c4ccccc4)[nH]c3c2)ccc1Br	?	7.94µM*	.	.	?
COc1cc(CNc2ccc(O)cc2)cc(Br)c1OCc1ccccc1	25.1µM*	?	?	-40.8*	12.6µM*[quencher]
CCCCn1c(=O)c2oc3ccccc3c2n(Cc2ccc(OC)cc2)c1=O	2.1%	-1.8%	.	.	-8.8%
Cc1ccc(CNC(=O)C2CCCN(c3ncnc4onc(-c5ccc(F)cc5)c34)C2)cc1 (configuration not stated)	1.6%	-2.6%	.	.	-12.9%
Cc1onc(-c2c(F)cccc2Cl)c1C(=O)OCC(=O)c1c[nH]c2ccccc12	-3.3%	17.8µM*	-9.3%	-3.6	17.8µM*[quencher]
CCC(C)C(=O)N1c2ccccc2C(=C2SC(C(=O)OC)=C(C(=O)OC)S2)C(=S)C1(C)C (configuration not stated)	3.98µM*	?	-10.6%	-5.9	?
CN1CCN(c2ncc3nc(-c4ccc(Cl)cc4)c(=O)n(C)c3n2)CC1	.	.	.	2.1	.
COC(=O)c1cc(N=Nc2sc(N)nc2C)cc(C(=O)OC)c1	15.8µM*	8.8%	-17.7%	-0.3	?
Cc1ccc(CN=Cc2[nH]c3ccc(Br)c(Cl)c3c2O)cc1	?	2.5%	-6.8%	-39.8*	-19.6%
CCN(C/C=C/C#CC(C)(C)C)Cc1cccc(OCc2cc(-c3ccsc3)cs2)c1	.	.	.	-4.4	.
Cc1ccc(NC(=O)Cn2ncn3c(cc4ccccc43)c2=O)cc1C	-3.4%	-9.6%	.	.	-30.0%
COC(=O)/C(=C\c1ccc(O)cc1)c1nc2ccccc2[nH]1	?	7.2%	?	-0.6	-11.0%
N#CCc1nn2c3c(cnc2c1C#N)C(=O)CCC3	-2.1%	0.6%	-0.4%	-32.5*	-2.5%
CCCc1ccc(/C=C2\C(=O)c3ccccc3C(O)=C2C(=O)OCC)cc1	31.6µM*	?	17.8µM*	-37.2*	?
CCOC(=O)c1c(C)[nH]c(N=Nc2ccc(OC)cc2)c1C	.	?	-15.6%	-13.2	3.16µM*[quencher]
Cc1noc(C)c1C(=O)OCC(=O)c1c[nH]c2ccccc12	-11.9%	6.9%	-1.6%	-2.4	-17.3%
CN(C)c1ccc(C=Nc2ccc(N(C)C)cc2)cc1	11.2µM*	28.2µM*	20µM*	-29.1	?
O=C1CCCC/C1=N\Nc1ccc(C2CCCCC2)cc1	?	5.0%	-6.5%	-14.0	-11.0%
CCOc1ccc(S(=O)(=O)NCC(c2ccco2)S(=O)(=O)c2cccs2)cc1 (configuration not stated)	0.3%	2.0%	.	.	-10.0%
CCOC(=O)C1(N(CC)CC)Sc2cc(C)ccc2NC1=O (configuration not stated)	-4.5%	-4.7%	-5.7%	.	-16.7%
COC(=O)c1ccccc1N/C=C1\CCc2c(c(C)nn2-c2ccccn2)C1=O	14.1µM*	?	?	-17.0	?
O=C(N/N=C/c1ccncc1)c1cccc(S(=O)(=O)Nc2ccc(Cl)cc2)c1	2.6%	-19.3%	3.55µM*	2.8	-5.3%
